PubChem BioAssay (NCATS)
Results filed as inconclusive are left out. Entries that show only a call come without a potency. Active and inactive are the calls of the source. Calls come from the whole dose curve; as a rule, active = well fitted inhibition curve with a large enough effect; inconclusive = small, poorly fitted or top-dose-only effect; inactive = no such curve, though single readings can be large or run the other way.

assay: qHTS Screen of the MIPE 4.0 Collection Against Ewings Sarcoma (EW8) (AID 1259255); details: EW8 Ewing sarcoma viability, CellTiter-Glo, 48 h; series mostly up to 45.8 µM; note: nearly all actives have a fitted effect of over 35% in size
From the text: There is a large unmet medical need for treatments for Ewing sarcoma, a pediatric sarcoma. We sought to identify compounds that inhibited Ewing sarcoma cells in vitro with the goal to then test promising drugs in two drug combinations in vitro to look for synergistic drug combinations. Promising combinations would then proceed to additional validation, including in vivo testing.
Using the NCATS developed oncology compound library called the Mechanism of Interrogation Plate (MIPE), four Ewing sarcoma cell lines were evaluated (TC32, TC71, RDES, EW8). Compounds, in a 12-point titration series, were incubated with cells for 48 hours and the read out was cell viability (CellTiter-Glo from Promega). These initial experiments were used to select appropriate concentrations of each single agent for subsequent two-drug matrix combinations such that the concentrations in the matrices would span both activity and non-activity.
Cells, in the log phase of growth, were seeded in 5 uL of RPMI plus 5% FBS, […] L-glutamine, 100 U/ml penicillin and 100 ug/ml streptomycin into 1536-well solid-bottom white tissue culture treated Greiner Bio One Plates (789173-F) using a MultiDrop Combi (Thermofisher Scientific) dispenser and a small sterile cassette. One column was media alone to be used as a :"no cells" control. The plates were then covered with sterilized stainless steel gasketed lids from Kalypsys. After allowing cells to attach for 4 hours, 23 nL of test compound or control (negative control DMSO and positive control 9.2 uM Bortezomib-final) were added from a 1536-well polypropylene compound source plate to each well using a 1536 head pin tool from Kalypsys. Cells were then incubated for 48 hours at 37C, 95% relative humidity and 5% CO2. After 48 hours, plates were removed from the incubator and 3 uL of CellTiter-Glo (Promega) was added using an Aurora Flying Reagent Dispenser Bioraptor. Plates were incubated at room temperature for 10 minutes prior to reading the luminescence on the Viewlux (PerkinElmer). The relative luciferase units are used to calculate the percent activity using the activity of DMSO in the cells and no cells columns for normalization of no inhibition and full inhibition respectively.
Potency is the fitted concentration of half-maximal effect.

Row | Compound | Potency
1 | CC1(CN2CCC(n3c(=O)[nH]c4ccccc43)CC2)OCc2ccccc2-n2cccc21 (stereo not given) | 14.8 µM (active)
2 | CC1(C)O[C@H]2CC(=O)OC[C@]23[C@H]2CC[C@@]4(C)[C@H](c5ccoc5)OC(=O)[C@H]5O[C@]54[C@]2(C)C(=O)C[C@@H]13 | inactive
3 | COC(=O)Nc1nc2ccc(C(=O)c3cccs3)cc2[nH]1 | 0.0047 µM (active)
4 | O=c1c(-c2ccc(O)cc2)coc2cc(O)cc(O)c12 | inactive
5 | CN(C)CCOC(c1ccccc1)c1ccccc1 | inactive
6 | CC#C[C@]1(O)CC[C@H]2[C@@H]3CCC4=CC(=O)CCC4=C3[C@@H](c3ccc(N(C)C)cc3)C[C@@]21C | 0.418 µM (active)
7 | CN(C)CCCN1c2ccccc2CCc2ccc(Cl)cc21 | 2.96 µM (active)
8 | COc1ccccc1N1CCN(CC(O)COc2cccc3ccccc23)CC1 (stereo not given) | inactive
9 | Clc1ccc2c(c1)C(N1CCNCC1)=Nc1ccccc1O2 | 16.6 µM (active)
10 | Nc1c2c(nc3ccccc13)CCCC2 | 18.7 µM (active)
11 | NCCc1cnc[nH]1 | inactive
12 | CC(CCc1ccc(O)cc1)NCCc1ccc(O)c(O)c1 (stereo not given) | 23.5 µM (active)
13 | Cc1cn([C@H]2C[C@H](N=[N+]=[N-])[C@@H](CO)O2)c(=O)[nH]c1=O | inactive
14 | COc1ccccc1OCC(O)CN1CCN(CC(=O)Nc2c(C)cccc2C)CC1 (stereo not given) | inactive
15 | O=C1c2c(O)ccc(O)c2C(=O)c2c(NCCNCCO)ccc(NCCNCCO)c21 | 0.059 µM (active)
16 | COc1ccc2c(c1)c(CC(=O)O)c(C)n2C(=O)c1ccc(Cl)cc1 | inactive
17 | CN(C)c1nc(N(C)C)nc(N(C)C)n1 | inactive
18 | O=C1N(c2ccccc2)c2ccccc2C1(Cc1ccncc1)Cc1ccncc1 | inactive
19 | Cc1cn([C@H]2C=C[C@@H](CO)O2)c(=O)[nH]c1=O | inactive
20 | CN(C)C(=O)C(CCN1CCC(O)(c2ccc(Cl)cc2)CC1)(c1ccccc1)c1ccccc1 | 16.6 µM (active)

Row | Compound | Potency
21 | COc1ccc2[nH]cc(CCNC(C)=O)c2c1 | 2.96 µM (active)
22 | Cc1cc(C(C)(C)C)cc(C)c1CC1=NCCN1 | inactive
23 | NCCS(=O)(=O)O | inactive
24 | NS(=O)(=O)c1cc2c(cc1Cl)NCNS2(=O)=O | inactive
25 | Cn1cnc2c1c(=O)[nH]c(=O)n2C | 23.5 µM (active)
26 | O=C(Nc1ccc([N+](=O)[O-])cc1Cl)c1cc(Cl)ccc1O | 16.6 µM (active)
27 | CC(C)Cc1ccc(C(C)C(=O)O)cc1 (stereo not given) | inactive
28 | CC(C)C(=O)Nc1ccc([N+](=O)[O-])c(C(F)(F)F)c1 | 13.2 µM (active)
29 | CC1COc2c(N3CCN(C)CC3)c(F)cc3c(=O)c(C(=O)O)cn1c23 (stereo not given) | inactive
30 | Clc1ccc2nsnc2c1NC1=NCCN1 | inactive
31 | CS(=O)(=O)Nc1ccc([N+](=O)[O-])cc1Oc1ccccc1 | 16.6 µM (active)
32 | O=c1c(O)c(-c2ccc(O)c(O)c2)oc2cc(O)cc(O)c12 | 13.2 µM (active)
33 | CCc1cccc2c3c([nH]c12)C(CC)(CC(=O)O)OCC3 (stereo not given) | inactive
34 | Nc1ccn([C@H]2CC[C@@H](CO)O2)c(=O)n1 | inactive
35 | Cn1c(=O)c2c(ncn2C)n(C)c1=O | inactive
36 | CC(C)NCC(O)c1ccc(O)c(O)c1 (stereo not given) | 20.9 µM (active)
37 | O=C1Cc2cc(CCN3CCN(c4nsc5ccccc45)CC3)c(Cl)cc2N1 | 23.5 µM (active)
38 | Cc1ccc(C(=O)Nc2ccc(S(=O)(=O)O)c3cc(S(=O)(=O)O)cc(S(=O)(=O)O)c23)cc1NC(=O)c1cccc(NC(=O)Nc2cccc(C(=O)Nc3cc(C(=O)Nc4ccc(S(=O)(=O)O)c5cc(S(=O)(=O)O)cc(S(=O)(=O)O)c45)ccc3C)c2)c1 | inactive
39 | C[C@](N)(Cc1ccc(O)c(O)c1)C(=O)O | inactive
40 | CN(Cc1cnc2nc(N)nc(N)c2n1)c1ccc(C(=O)N[C@@H](CCC(=O)O)C(=O)O)cc1 | 0.0264 µM (active)
